Screening data deposited in PubChem by several laboratories.
In the library only some 3% were active in any assay of this set; here they are far more common.
Peg3 prom inh: reduces Peg3 promoter-driven luciferase expression in HeLa; HeLa PEG-Prom luciferase reporter, luminescence, overnight; inhibition, % at 20 µM; actives 1.7% (n = 360,000); AID 588405;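 active = inhibition of at least 50% at 20 µM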
ABHD5 PLIN5 PPI: blocks binding of human ABHD5 to perilipin-5; Q00G26+Q8WTS1; Split G. princeps luciferase complementation, luminescence, 4 h; inhibition, % at 4 µM; actives 0.78% (n = 360,000);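 active = inhibition above the mean inhibition across every tested compound plus 3 SD, cut at about 22% in these data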;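 note: 0% = DMSO only wells and the 100% control is not disclosed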
EWS-Fli block: EWS/Fli transcriptional activity inhibition | inhibition, % at 12.6 µM | actives 0.67% (n = 350,000) | A673 NR0B1-luciferase reporter, viability-normalised | AID 651661;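 active = mean inhibition of at least 50% after viability correction, with every replicate also passing that limit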;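 note: firefly luciferase signal divided by Alamar Blue viability fluorescence both relative to DMSO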
TRPM1 prom inh: inhibitors of MITF-driven TRPM1 promoter in melanoma cells; SK-MEL-5 TRPM1 promoter luciferase, 24 h; inhibition, % at 12.5 µM; actives 0.83% (n = 330,000); AID 488899;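 active = mean inhibition across replicates of 60% or more, whatever share of single replicates reaches that level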
PAX8 inh HTS: PAX8 transcriptional activity inhibition; inhibition, % at 12.6 µM; RMG-I TPO-luciferase reporter, SteadyGlo, 24 h; AID 652154; actives 1.2% (n = 360,000);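 active = mean replicate inhibition at least 60% with every replicate also reaching 60%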;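 note: luciferase light reporting Pax8 driven TPO promoter activity; plate controls were median of neutral control wells for no effect and mitoxantrone controls for full effect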
Shn3 3UTR inh: Schnurri-3 reporter inhibition in Clone20 osteoblasts; actives 0.52% (n = 360,000); Clone20 osteoblast Shn3 3'UTR firefly luciferase, 24 h; AID 588674; inhibition, % at 12.5 µM;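 active = mean inhibition of at least 75% with every replicate also reaching 75%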;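 note: 0% = median of neutral control wells and 100% = pilot-screen positive control compound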
ABHD5-PLIN5 conf: confirmation of human ABHD5-PLIN5 interaction inhibitors | shares compounds with ABHD5 PLIN5 PPI | biochemical ABHD5-PLIN5 interaction, luminescence | inhibition, % at 4 µM | actives 67% (n = 2,200) | AID 651612; in the data active = inhibition above about 23%;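 note: 0% = DMSO vehicle wells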
HNF4 split-luc: counter-screen for ABHD5-PLIN5 inhibitors: HNF4 split-luciferase. shares compounds with ABHD5 PLIN5 PPI. actives 77% (n = 2,200). HNF4 dimerization, luminescence, biochemical. AID 651674. inhibition, % at 4 µM;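 active = mean inhibition across replicate wells exceeding the computed hit threshold, cut at about 13% in these data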;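 note: light from luciferase halves that rejoin when HNF4 fusion proteins dimerize; 0% = DMSO only wells and the 100% control is not given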
Target sequence (P41235 whole entry, looked up, the tested form may be a part): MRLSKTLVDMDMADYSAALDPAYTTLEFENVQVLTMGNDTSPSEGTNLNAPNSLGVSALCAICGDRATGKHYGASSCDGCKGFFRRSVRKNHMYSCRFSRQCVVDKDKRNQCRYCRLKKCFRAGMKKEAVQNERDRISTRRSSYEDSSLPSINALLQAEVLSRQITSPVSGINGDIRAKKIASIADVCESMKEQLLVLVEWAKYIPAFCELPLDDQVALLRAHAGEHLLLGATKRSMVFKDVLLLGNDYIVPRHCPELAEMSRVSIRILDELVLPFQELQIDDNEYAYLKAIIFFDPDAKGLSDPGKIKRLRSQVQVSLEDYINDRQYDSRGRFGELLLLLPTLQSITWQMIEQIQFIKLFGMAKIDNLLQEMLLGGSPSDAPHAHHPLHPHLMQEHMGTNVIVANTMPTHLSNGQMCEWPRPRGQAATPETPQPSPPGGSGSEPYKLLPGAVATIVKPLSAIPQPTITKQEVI
Active calls of the source: *; x = no result given.

SMILES | Peg3 prom inh | ABHD5 PLIN5 PPI | EWS-Fli block | TRPM1 prom inh | PAX8 inh HTS | Shn3 3UTR inh | ABHD5-PLIN5 conf | HNF4 split-luc
CC1=C(C(=O)Nc2ccccc2)C(c2ccc(Cl)cc2)n2c(s/c(=C/c3cccc(OCC(=O)O)c3)c2=O)=N1 (stereo not given) | 0.6 | 27.3* | 3.8 | 2.3 | -10.9 | 8.4 | 48.7* | 29.0*
CCC(=O)N[C@H]1CC[C@@H](CC(=O)NCc2ccc(OC)cc2)O[C@@H]1CO | x | x | -2.9 | x | -21.3 | x | x | x
COc1ccccc1-c1cc(C(F)(F)F)nc(S(=O)(=O)CCCC(=O)Nc2cccnc2Cl)n1 | 110.6* | 31.6* | 20.3 | 77.2* | 30.2 | 90.7* | 51.0* | 68.7*
Cc1cc(=O)oc2c(C(=O)/C=C\c3cccs3)c(O)ccc12 | -11.6 | 39.1* | x | -9.5 | 0.3 | -15.2 | 39.1* | 45.4*
Cc1ccc(Cl)cc1N1CCN(C(=O)Cc2csc(Nc3nc(=S)[nH]c4ccccc34)n2)CC1 | 34.1 | 0.1 | 32.7 | 31.9 | 29.2 | 15.9 | x | x
COc1ccc(CN(C)C[C@@H]2OCCCC[C@@H](C)Oc3ccc(NC(=O)NC(C)C)cc3C(=O)N([C@H](C)CO)C[C@H]2C)cc1 | x | x | 2.1 | x | 6.7 | x | x | x
Cc1cccc2sc(N(CCCN(C)C)C(=O)CCc3ccccc3)nc12 | 104.0* | 26.4* | x | 30.6 | -2.3 | -6.9 | 19.6 | 6.2
Cc1ccc(-c2ccc(C3[C@H]4CNC[C@@H]3N4S(=O)(=O)c3cn(C)cn3)cc2)cc1 (stereo not given in full) | x | x | 2.9 | x | 2.9 | x | x | x
O=C1c2ccccc2C(=O)N1CCc1ccccn1 | 2.6 | 2.4 | x | 3.3 | x | 2.3 | x | x
COc1ccc(NC(=O)c2cccc(NC(=O)c3ccccc3)c2)cc1 | -131.3 | 8.1 | -57.8 | -43.1 | -57.0 | -66.3 | x | x
Cc1ccc2c(c1)NC(=O)[C@@]1(C)[C@@H](c3ccccc3)[C@H]3COc4ccccc4[C@@H]3N1C2=O | -2.9 | -6.0 | 10.2 | 5.2 | 16.9 | -14.9 | x | x
COc1cc(/C=C/C(=O)c2c(O)ccc3c(C)cc(=O)oc23)ccc1O | 43.9 | 50.9* | x | 1.9 | x | -19.5 | 61.3* | 63.5*
Cc1ccc(NC(=O)Nc2nnc(-c3ccccc3)o2)cc1 | -147.3 | -0.5 | -38.5 | -46.5 | -82.7 | -35.2 | x | x
C[C@@H]1CN([C@H](C)CO)C(=O)c2cc(NS(=O)(=O)c3ccc(Cl)cc3)ccc2O[C@@H](C)CCCCO[C@@H]1CN(C)C(=O)c1ccccc1 | x | x | -6.5 | x | -11.6 | x | x | x
Cc1oc2c(c(=O)c1C)C(=O)CC(c1ccccc1)C2 (stereo not given) | 6.9 | -7.0 | x | 0.7 | x | 5.3 | x | x
Cc1ccc(/C=N/Nc2nc(N3CCCCC3)nc(N3CCCCC3)n2)o1 | 28.8 | -6.1 | 11.4 | 5.5 | 13.3 | 5.1 | x | x
C[C@H](CO)N1C[C@H](C)[C@@H](CN(C)CC2CCCC2)Oc2ncc(C#Cc3ccccn3)cc2C1=O | x | x | -0.6 | x | 7.7 | x | x | x
Cc1cc(/C=C2\SC(=S)N(C)C2=O)c(C)n1-c1ccccc1O | -79.6 | 7.5 | -59.8 | -3.5 | -126.9 | -13.0 | x | x
Cc1noc(/C=C/c2cccnc2)c1[N+](=O)[O-] | 39.4 | 36.6* | 20.3 | -2.5 | 18.9 | 2.0 | 47.5* | 33.5*
C[C@@H]1CN([C@@H](C)CO)C(=O)c2cccc(NC(=O)C3CC3)c2O[C@@H]1CN(C)S(=O)(=O)c1ccc(Cl)cc1 | x | x | 0.3 | x | x | x | x | x
C=C1C(=O)[C@]23C[C@H]1CC[C@H]2[C@]1(C)[C@@H](OC(C)=O)CC[C@@](C)(C(=O)O)[C@H]1C[C@@H]3O | 92.7* | 52.2* | 38.1 | x | 100.6* | 62.8 | 52.8* | 105.1*
O=C(Nc1ccc(N2CCN(Cc3ccccc3F)CC2)cc1)c1ccccc1[N+](=O)[O-] | 11.0 | -0.9 | 2.8 | 6.7 | 8.4 | 21.2 | x | x
CCn1cc(CN2CCCC(C(=O)Nc3cccc(-c4cc5ccccc5[nH]4)c3)C2)c(C)n1 (stereo not given) | -1.0 | 31.1* | 22.4 | 3.7 | 19.0 | -22.6 | 10.9 | 3.9
Fc1cccc(Cc2c(-c3ccco3)nc3ccc(Br)cn23)c1 | -2.3 | 71.6* | 2.2 | x | 6.1 | -5.2 | 43.9* | 77.6*
C[C@H]1CN([C@@H](C)CO)C(=O)c2cccc(NC(=O)c3ccc(-c4nccs4)cc3)c2O[C@@H]1CN(C)Cc1ccc(Cl)c(Cl)c1 | x | x | 11.7 | x | x | x | x | x
SMILES | Peg3 prom inh | ABHD5 PLIN5 PPI | EWS-Fli block | TRPM1 prom inh | PAX8 inh HTS | Shn3 3UTR inh | ABHD5-PLIN5 conf | HNF4 split-luc
CCCN1[C@@H]2c3ccc(/C=C/c4ccccc4)c(=O)n3C[C@H]1[C@H](CO)[C@H]2C(=O)NCc1ccccn1 | x | x | -6.8 | x | x | x | x | x
CCN(CC)C(=O)CSc1nc(N)c(C#N)c(-c2cccs2)c1C#N | 26.0 | -1.7 | x | 5.4 | 0.8 | 10.8 | x | x
Cc1c(CN2CCC(CO)(Cc3cccc(C(F)(F)F)c3)CC2)c2ccccc2n1C | 111.6* | 27.7* | 19.1 | 26.7 | 35.9 | -9.6 | 19.2 | 6.7
COc1ccc2c3c([nH]c2c1)[C@@H](CO)N(S(C)(=O)=O)CC31CN(C(=O)Cc2cccnc2)C1 | x | x | -7.0 | x | x | x | x | x
Cc1csc(NC(=O)c2ccc3ccccc3n2)n1 | -193.0 | -5.4 | -30.2 | -30.3 | -47.2 | -49.6 | x | x
CN(C)CCCN(C(=O)CCc1ccccc1)c1nc2ccc(Br)cc2s1 | 106.4* | 39.0* | 35.4 | 87.3* | 10.7 | -0.7 | 26.5* | 5.2
COc1ccc(NCc2nc3ccccc3n2C)cc1 | -167.0 | 1.0 | -82.3 | -57.4 | -71.5 | -82.5 | x | x
O=c1c2ccccc2nc2ccc(NCc3ccco3)nn12 | -196.7 | 31.4* | x | -40.9 | x | -10.4 | 72.4* | 79.9*
C[C@@H]1CN([C@H](C)CO)S(=O)(=O)c2ccc(-c3cccc(C(=O)N(C)C)c3)cc2O[C@H]1CN(C)C(=O)Nc1ccccc1 | x | x | -4.0 | x | -8.2 | x | x | x
CNCCCOc1ccc(C)cc1OC | -8.0 | 56.7* | -48.1 | -3.5 | 21.3 | -7.1 | 1.9 | -0.5
O=c1c2ccccc2sn1-c1ccc(Cl)cc1 | -128.2 | 48.1* | 4.6 | x | -86.0 | 9.3 | 75.9* | 117.5*
O=C1C(=Cc2ccco2)CCC1=Cc1ccco1 | 23.2 | 37.1* | -25.5 | -21.7 | 0.9 | -33.8 | 59.0* | 89.0*
CCC(c1nc2ccccc2[nH]1)n1c(=O)c(-c2ccco2)nc2ccccc21 (stereo not given) | x | 37.5* | -0.2 | x | 20.8 | x | 58.6* | 23.5*
CCOc1ccc2nc(Cl)c(/C=C/C(=O)c3ccco3)cc2c1 | -15.3 | 34.1* | x | -3.7 | -22.9 | -38.3 | 93.4* | 91.9*
CCn1c(=O)cc(C(=O)OC)sc1=Nc1ccc(F)c(F)c1 | 64.9* | 27.4* | 13.5 | -17.7 | 17.0 | -13.6 | 59.3* | 39.7*
CC(=O)Nc1cccc(-c2cc(NC(C)=O)c3ncc(-c4cccc(C(C)=O)c4)n3c2)c1 | 31.3 | 6.7 | -1.5 | x | 10.9 | -12.5 | x | x
COc1ccc(NCc2nc3ccccc3n2CCOc2ccccc2)cc1 | 9.6 | 29.3* | x | -29.1 | x | -0.4 | 6.4 | 1.6
O=c1c2cc(N3CCOCC3)ccc2[nH]c(=S)n1Cc1ccco1 | -19.5 | 25.3* | x | -6.6 | -30.6 | -0.3 | 43.3* | 77.3*
